PubChem BioAssay
The source made the active and inactive calls.

Legend:
[1] = binders of probe aFSTL3 on microarray, primary screen, stem cell growth factor project, biochemical, small-molecule microarray, fluorescence 635/667 (AID 1064); conditions: higher = more signal;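 also: measures binding of the biotinylated anti-FSTL3 antibody to printed compounds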
[2] = binders from COS7 lysate, DM2A8 probe, primary screen, torsin A project, cell lysate, small-molecule microarray, fluorescence 635/667 (AID 1065); conditions: higher = more signal, COS7 lysate expressing mutant human TOR1A
[3] = binders of probe aFGF2 on microarray, primary screen, stem cell growth factor project, biochemical, small-molecule microarray, fluorescence 635/667 (AID 1067); conditions: higher = more signal;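 also: measures binding of biotinylated aFGF2 protein to printed compounds on slides; z-score merges feature fluorescence and signal-to-noise across triplicate slides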
[4] = binders of probe aFGF10 on microarray, primary screen, stem cell growth factor project, biochemical, small-molecule microarray, fluorescence 635/667 (AID 1071); conditions: higher = more signal;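 also: score merges 667 nm spot intensity and signal to noise from triplicate slides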
[5] = target: Neurogenic locus notch homolog protein 2 (Homo sapiens) (UniProt Q04721); assay: Notch2 binders on small-molecule microarrays, primary screen, biochemical, small-molecule microarray, 635 nm fluorescence, stem cell growth factors (AID 1073); conditions: Notch2 binding, higher = more signal
[6] = target: Pro-neuregulin-1, membrane-bound isoform (Homo sapiens) (UniProt Q02297); assay: NRG1 binders on small-molecule microarrays, primary screen, psychiatric disease protein project, biochemical, small-molecule microarray, fluorescence 635/667 (AID 1075); conditions: NRG1 binding, 635 nm fluorescence, higher = more signal;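 also: score combines 667 nm spot fluorescence with signal to noise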
[7] = tested on: Neuregulin-1 EGF-like domain; assay: binders of neuregulin-1 EGF-like domain, primary screen, biochemical, small-molecule microarray, 635 nm fluorescence (AID 1081); conditions: small-molecule microarray binding, higher = more signal;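 also: binding of the protein to compounds printed on small-molecule microarray slides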
[8] = FRG1 promoter luciferase signal modulators, primary screen, FRG1 inhibition for FSHD, cell-based, C2C12 myotubes, firefly/Renilla luciferase, luminescence (AID 1084); conditions: higher = more signal, called active from +8 up or from −8 down
[9] = binders of probe aFST on microarray, primary screen, stem cell growth factor project, biochemical, small-molecule microarray, fluorescence 635/667 (AID 1086); conditions: higher = more signal;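 also: score merges 667 nm fluorescence with signal-to-noise of each printed compound spot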
[10] = binders of probe aHhip on microarray, primary screen, stem cell growth factor project, biochemical, small-molecule microarray, fluorescence 635/667 (AID 1087); conditions: higher = more signal;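 also: score merges spot fluorescence at 667nm with spot signal to noise ratio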
[11] = tested on: PRMT1 (protein arginine N-methyltransferase 1); assay: PRMT1 binders on small-molecule microarrays, primary screen, biochemical, small-molecule microarray, 635 nm fluorescence (AID 1088); conditions: small-molecule microarray binding, higher = more signal;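 also: binding of Prmt1 protein to compounds spotted on small-molecule microarray slides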
[12] = yeast growth modulation, basal conditions, primary screen, YJM789 clinical isolate, OD600, 24 h (AID 1089);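 also: growth of clinical yeast isolate S. cerevisiae YJM 789 seeded 1000 cells per well; test concentration not given here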; conditions: S. cerevisiae YJM789 growth, higher = more signal, called active from +8 up or from −8 down
[13] = fission yeast growth modulation, primary screen, strain 972, OD600, 24 h, no modulator (AID 1090);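 also: basal condition with compound alone and no growth modifier present; test concentration not given here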; conditions: S. pombe 972 growth, higher = more signal, called active from +8 up or from −8 down
[14] = S. cerevisiae growth modulation with rapamycin, primary screen, strain BY4716, OD600, 96 h (AID 1091); conditions: higher = more signal, called active from +8 up or from −8 down; also: test concentration not given here
[15] = target: Torsin-1A-interacting protein 2 (Homo sapiens) (UniProt Q8NFQ8); assay: LULL1 binders on small-molecule microarray, primary screen, cell lysate, human LULL1 lysate, 635/667 nm fluorescence (AID 1092); conditions: hLULL1 lysate binding, 635 nm fluorescence, higher = more signal;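 also: probe is lysate of COS7 cells overexpressing human LULL1; score merges per-feature 667 nm fluorescence with signal-to-noise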
[16] = E. coli growth modulation, two-sided OD650, primary screen, E. coli filamentation project, strain DRC41, 24 h (AID 1093); conditions: OD650, 24 h, higher = more signal, called active from +8 up or from −8 down;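 also: MC1000 strain lacking acrAB efflux and sulA so SOS filamentation is blocked; test concentration not given here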
[17] = small-molecule microarray binders of probe aLefty2, primary screen, biochemical, biotinylated probe, 635/667 nm fluorescence (AID 1094); conditions: higher = more signal;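 also: score merges spot fluorescence near 667 nm with spot signal-to-noise ratio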
[18] = tested on: Noggin (protein binding on small-molecule microarray); assay: Noggin binders on small-molecule microarray, primary screen, biochemical, 635/667 nm fluorescence (AID 1095); conditions: 635 nm fluorescence, higher = more signal;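 also: score merges 667 nm feature fluorescence with signal to noise over triplicate slides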
[19] = target: Neurogenic locus notch homolog protein 3 (Homo sapiens) (UniProt Q9UM47); assay: NOTCH3 binders on small-molecule microarray, primary screen, biochemical, 635/667 nm fluorescence (AID 1096); conditions: NOTCH3 binding, 635 nm fluorescence, higher = more signal
[20] = small-molecule microarray binders of probe aEGFR, primary screen, biochemical, biotinylated probe, 635/667 nm fluorescence (AID 1097); conditions: higher = more signal;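 also: probe is a biotinylated anti-EGFR antibody binding compounds printed on slides; score combines fluorescence near 667 nm and signal to noise of each spot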

Torsin-1A-interacting protein 2 (Homo sapiens), sequence (Q8NFQ8 whole entry, looked up): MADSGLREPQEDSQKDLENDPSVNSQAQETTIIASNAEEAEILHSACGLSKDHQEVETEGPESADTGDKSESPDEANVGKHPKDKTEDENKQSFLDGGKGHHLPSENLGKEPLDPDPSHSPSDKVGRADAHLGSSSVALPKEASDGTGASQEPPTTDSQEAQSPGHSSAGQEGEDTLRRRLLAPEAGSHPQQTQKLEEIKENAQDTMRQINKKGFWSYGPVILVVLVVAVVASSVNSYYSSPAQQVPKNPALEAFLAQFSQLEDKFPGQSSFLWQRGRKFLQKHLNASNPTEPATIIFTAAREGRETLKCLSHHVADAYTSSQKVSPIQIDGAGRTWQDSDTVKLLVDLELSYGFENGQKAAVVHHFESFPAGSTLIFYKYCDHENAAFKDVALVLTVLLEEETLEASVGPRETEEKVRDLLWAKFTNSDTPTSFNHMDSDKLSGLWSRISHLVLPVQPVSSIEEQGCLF
Neurogenic locus notch homolog protein 3 (Homo sapiens), sequence (Q9UM47 whole entry, looked up): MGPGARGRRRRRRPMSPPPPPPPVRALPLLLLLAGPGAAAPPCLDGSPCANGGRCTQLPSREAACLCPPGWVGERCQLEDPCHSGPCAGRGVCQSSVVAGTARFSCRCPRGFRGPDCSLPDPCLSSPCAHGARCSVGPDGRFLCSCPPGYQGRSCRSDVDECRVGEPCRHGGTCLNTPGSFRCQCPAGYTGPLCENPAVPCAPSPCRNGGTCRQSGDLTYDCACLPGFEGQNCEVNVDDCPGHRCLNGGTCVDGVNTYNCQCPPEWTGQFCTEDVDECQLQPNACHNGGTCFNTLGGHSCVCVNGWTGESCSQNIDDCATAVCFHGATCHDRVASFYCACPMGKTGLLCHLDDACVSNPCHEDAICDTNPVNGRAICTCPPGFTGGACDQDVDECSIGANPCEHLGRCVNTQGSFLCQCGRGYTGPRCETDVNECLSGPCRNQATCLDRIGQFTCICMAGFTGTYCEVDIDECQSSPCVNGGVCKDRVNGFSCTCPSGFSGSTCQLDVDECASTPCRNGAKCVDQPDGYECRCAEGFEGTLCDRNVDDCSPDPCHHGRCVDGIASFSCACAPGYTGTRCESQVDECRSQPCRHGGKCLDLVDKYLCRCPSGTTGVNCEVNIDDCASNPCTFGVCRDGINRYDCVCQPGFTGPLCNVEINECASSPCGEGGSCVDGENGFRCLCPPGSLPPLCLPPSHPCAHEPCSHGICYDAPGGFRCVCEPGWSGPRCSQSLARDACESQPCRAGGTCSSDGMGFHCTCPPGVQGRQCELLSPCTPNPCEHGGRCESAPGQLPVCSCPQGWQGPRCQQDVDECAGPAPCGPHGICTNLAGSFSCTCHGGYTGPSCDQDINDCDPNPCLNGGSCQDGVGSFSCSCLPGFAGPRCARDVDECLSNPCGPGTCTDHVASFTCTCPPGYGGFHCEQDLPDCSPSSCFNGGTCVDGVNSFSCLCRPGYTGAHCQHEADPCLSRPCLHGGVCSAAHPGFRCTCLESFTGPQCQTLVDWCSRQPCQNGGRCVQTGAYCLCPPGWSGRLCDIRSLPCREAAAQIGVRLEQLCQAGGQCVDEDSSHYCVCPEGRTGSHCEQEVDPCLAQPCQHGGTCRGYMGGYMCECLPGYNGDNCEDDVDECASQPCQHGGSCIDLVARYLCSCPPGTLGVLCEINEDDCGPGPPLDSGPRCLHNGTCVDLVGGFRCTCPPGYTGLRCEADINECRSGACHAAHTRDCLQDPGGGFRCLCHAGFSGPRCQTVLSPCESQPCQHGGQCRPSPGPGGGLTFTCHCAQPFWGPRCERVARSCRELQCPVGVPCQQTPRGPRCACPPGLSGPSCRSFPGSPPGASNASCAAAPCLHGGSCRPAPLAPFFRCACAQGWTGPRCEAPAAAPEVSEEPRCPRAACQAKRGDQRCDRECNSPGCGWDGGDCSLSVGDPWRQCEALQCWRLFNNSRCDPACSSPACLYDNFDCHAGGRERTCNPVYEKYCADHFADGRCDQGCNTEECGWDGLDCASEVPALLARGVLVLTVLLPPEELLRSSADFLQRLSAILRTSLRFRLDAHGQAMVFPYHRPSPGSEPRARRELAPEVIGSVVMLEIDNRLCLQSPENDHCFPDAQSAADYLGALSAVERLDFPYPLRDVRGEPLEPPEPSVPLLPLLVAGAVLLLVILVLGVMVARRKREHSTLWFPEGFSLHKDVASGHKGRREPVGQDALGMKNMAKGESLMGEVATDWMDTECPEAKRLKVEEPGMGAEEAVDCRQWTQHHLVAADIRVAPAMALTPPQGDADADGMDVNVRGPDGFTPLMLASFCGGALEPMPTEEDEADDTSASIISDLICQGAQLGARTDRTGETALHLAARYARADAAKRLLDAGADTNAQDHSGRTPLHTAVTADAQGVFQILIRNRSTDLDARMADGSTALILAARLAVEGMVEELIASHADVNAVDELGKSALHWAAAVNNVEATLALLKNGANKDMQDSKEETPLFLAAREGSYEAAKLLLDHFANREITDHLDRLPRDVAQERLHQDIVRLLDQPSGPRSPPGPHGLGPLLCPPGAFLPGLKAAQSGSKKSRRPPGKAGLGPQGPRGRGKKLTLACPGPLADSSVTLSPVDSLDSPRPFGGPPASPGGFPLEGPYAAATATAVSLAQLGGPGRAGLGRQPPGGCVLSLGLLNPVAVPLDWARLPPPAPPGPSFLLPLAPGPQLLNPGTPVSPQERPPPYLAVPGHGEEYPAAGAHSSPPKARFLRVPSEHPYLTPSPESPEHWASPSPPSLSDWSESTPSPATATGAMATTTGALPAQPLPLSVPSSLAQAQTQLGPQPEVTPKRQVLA
Pro-neuregulin-1, membrane-bound isoform (Homo sapiens), sequence (Q02297 whole entry, looked up, the tested form may be a part, canonical isoform): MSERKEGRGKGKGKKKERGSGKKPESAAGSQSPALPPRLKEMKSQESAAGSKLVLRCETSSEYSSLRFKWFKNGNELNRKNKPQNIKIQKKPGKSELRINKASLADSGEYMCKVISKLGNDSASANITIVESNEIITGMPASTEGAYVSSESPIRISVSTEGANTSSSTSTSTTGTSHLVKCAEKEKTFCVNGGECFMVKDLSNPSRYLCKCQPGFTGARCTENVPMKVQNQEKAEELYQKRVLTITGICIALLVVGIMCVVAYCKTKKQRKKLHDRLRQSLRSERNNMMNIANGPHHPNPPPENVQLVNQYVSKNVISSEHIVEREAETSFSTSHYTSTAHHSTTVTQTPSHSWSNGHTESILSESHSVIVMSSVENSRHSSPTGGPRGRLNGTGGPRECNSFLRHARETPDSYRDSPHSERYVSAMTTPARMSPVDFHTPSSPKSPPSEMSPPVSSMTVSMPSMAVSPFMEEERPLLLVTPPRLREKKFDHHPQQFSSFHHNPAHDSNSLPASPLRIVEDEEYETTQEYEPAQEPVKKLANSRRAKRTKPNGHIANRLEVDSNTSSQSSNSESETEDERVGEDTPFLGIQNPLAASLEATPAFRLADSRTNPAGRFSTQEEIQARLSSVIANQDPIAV

| SMILES | composite z-score [1] | composite z-score [2] | composite z-score [3] | composite z-score [4] | composite z-score [5] | composite z-score [6] | composite z-score [7] | z-score [8] | composite z-score [9] | composite z-score [10] | composite z-score [11] | z-score [12] | z-score [13] | z-score [14] | composite z-score [15] | z-score [16] | composite z-score [17] | composite z-score [18] | composite z-score [19] | composite z-score [20] |
| --- | --- | --- | --- | --- | --- | --- | --- | --- | --- | --- | --- | --- | --- | --- | --- | --- | --- | --- | --- | --- |
| COC(=O)C=C(CC(O)c1cccc(Cl)c1)OC (stereo not given) | 1.55 | 0.172 | 0.54 | 0.0631 | -0.0372 | 1.76 | 1.21 | -4.2 (inactive) | 1.65 | -0.0879 | 0.0922 | -4.19 (inactive) | -10.8 (active) | -1.02 (inactive) | 2.4 | 0.0753 (inactive) | 1.06 | -0.309 | -0.547 | 0.115 |
| COc1ccc([Si](C)(C)[C@H]2[C@H](CCn3cc([C@H](O)c4ccccc4)nn3)O[C@@]3(C(=O)N(Cc4cccc(N5CCOC5=O)c4)c4ccccc43)[C@@H]2C)cc1 | -0.218 | 0.071 | -0.003 | 0.29 | 0.401 | 0.209 | 1.04 | -0.955 (inactive) | -0.0127 | 0.155 | 0.961 | -0.0578 (inactive) | 0.947 (inactive) | 1.95 (inactive) | 0.872 | -0.565 (inactive) | 0.0342 | 0.827 | 1.04 | 0.117 |
| CC(C)N1C(=O)[C@@]2(Cc3ccccc31)c1ccccc1C(=O)N(C1CCCCC1)[C@H]2c1ccc(CO)cc1 | -0.302 | -0.0937 | -0.132 | 0.397 | 0.184 | 0.452 | 1.24 | 0.0117 (inactive) | -0.123 | -0.296 | 1.56 | -0.0915 (inactive) | -0.34 (inactive) | -2.58 (inactive) | 2.01 | -1.61 (inactive) | -0.132 | 0.79 | 0.79 | 0.0117 |
| CC(C)[C@@H](CO)NC(=O)[C@H]1[C@@H](c2ccccc2)N(c2ccccc2)O[C@@H]1C | -0.5 | -0.245 | -0.143 | 0.439 | -0.208 | -0.0453 | 0.396 | -0.579 (inactive) | -0.0238 | -0.0237 | -0.159 | -0.0247 (inactive) | -0.207 (inactive) | 0.072 (inactive) | 1.02 | 1.08 (inactive) | -0.193 | 0.171 | -0.271 | -0.177 |
| O=C(C1N=C(c2ccc(OCCCO)cc2)N(c2ccccc2)O1)N1CCOCC1 (stereo not given) | -0.428 | 0.267 | 0.0646 | 1.28 | 1.45 | 1.27 | 0.336 | 2.27 (inactive) | 0.974 | -0.113 | 1.55 | -0.867 (inactive) | -0.992 (inactive) | -0.566 (inactive) | 2.22 | 1.75 (inactive) | -0.134 | 1.53 | 1.09 | 0.184 |
| CC[C@@H]1C=C(C(=O)O)[C@H](c2ccco2)N1S(=O)(=O)c1ccc(C)cc1 | 0.001 | 0.0518 | -0.0141 | -0.214 | -0.974 | 0.179 | 0.504 | 0.0623 (inactive) | 0.545 | -0.0391 | 0.475 | 0.316 (inactive) | 0.535 (inactive) | -0.407 (inactive) | 0.0172 | 0.0597 (inactive) | -0.0644 | 0.237 | -0.14 | -0.171 |
| CCC(CC)C(O)C1C=CC2C(=O)N(C)C(=O)C2N1Nc1ccccc1 (stereo not given) | 0.53 | 0.219 | 0.117 | 0.258 | 1.47 | 1.47 | 0.816 | 1.97 (inactive) | 0.876 | -0.134 | 1.02 | -0.0298 (inactive) | -0.575 (inactive) | 0.0024 (inactive) | 3.07 | 0.103 (inactive) | -0.0321 | -0.0929 | 1.06 | -0.0828 |
| COCCCNC(=O)[C@@]1(Cc2ccccc2)N=C(c2ccc(OCCCO)cc2)O[C@H]1c1ccccc1 | 0.743 | 1.2 | 0.298 | 0.155 | 0.82 | 1.38 | 1.33 | -1.4 (inactive) | 1.08 | 1.17 | 1.42 | -1.69 (inactive) | -0.475 (inactive) | -1.74 (inactive) | 3.36 | 0.474 (inactive) | 0.355 | -0.416 | 0.6 | 0.265 |
| O=C1OCCC/C=C\[C@H]2OC34C=CCN(Cc5ccccc5)C(=O)[C@H]3N(CCCCCCO)C(=O)[C@@H]4C12 (stereo not given in full) | 1.26 | 1.37 | -0.0956 | -0.437 | -0.793 | 1.31 | 1.31 | 0.247 (inactive) | -0.467 | -0.0003 | -0.197 | 0.464 (inactive) | -0.431 (inactive) | 0.0977 (inactive) | 2.24 | 0.991 (inactive) | 0.0359 | -2.14 | -0.927 | -0.237 |
| COc1ccc(C(O)C2C=CC3C(=O)N(C)C(=O)C3N2N2CCCCC2)c2ccccc12 (stereo not given) | -0.226 | 0.0595 | 0.192 | 0.988 | 1.65 | 1.27 | 1.07 | -0.292 (inactive) | 0.858 | 0.176 | 1.42 | -0.079 (inactive) | 1.16 (inactive) | 0.631 (inactive) | 3.01 | -1.22 (inactive) | 0.168 | 0.303 | 1.11 | 0.095 |
